# Source: paper PMC7862700, “An all-to-all approach to the identification of sequence-specific readers for epigenetic DNA modifications on cytosine”
# Key:
# Assay in all cases: DAPPL (digital affinity profiling via proximity ligation, sequencing); 10 mM Tris-HCl pH 7.5, 50 mM NaCl, 1 mM DTT, 4% glycerol, room temperature, 30 min; GST-TFs on glutathione beads, 16-mer random dsDNA library, 0.1% formaldehyde crosslink after washing; high values mean tight binding
# FLI1 = target: T1, FLI1 (Homo sapiens, UniProt Q01543 1-452); conditions: protein: recombinant; tags: N-terminal GST; dsDNA, one strand shown
# T1 sequence: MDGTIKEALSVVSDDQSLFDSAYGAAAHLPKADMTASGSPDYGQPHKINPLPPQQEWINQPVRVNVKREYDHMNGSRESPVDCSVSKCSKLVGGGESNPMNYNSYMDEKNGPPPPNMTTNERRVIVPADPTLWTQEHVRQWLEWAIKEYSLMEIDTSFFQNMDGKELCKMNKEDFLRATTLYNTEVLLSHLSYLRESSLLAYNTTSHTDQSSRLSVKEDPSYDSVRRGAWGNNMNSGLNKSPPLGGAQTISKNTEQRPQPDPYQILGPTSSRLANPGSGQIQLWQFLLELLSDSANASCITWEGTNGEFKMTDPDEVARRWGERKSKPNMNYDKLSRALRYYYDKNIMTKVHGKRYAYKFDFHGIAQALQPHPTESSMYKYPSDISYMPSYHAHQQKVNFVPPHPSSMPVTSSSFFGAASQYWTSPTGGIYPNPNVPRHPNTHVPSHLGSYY
# Outline: (§1)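 Beads coated with glutathione captured GST-fused human transcription factors that had been expressed in yeast, and the factors were then given DNA barcodes and pooled with a tag-only sample. The pools were incubated with 200 nmole of a random double-stranded 16-mer DNA library in Tris/NaCl/DTT/glycerol buffer for 30 min at room temperature, washed, crosslinked with 0.1% formaldehyde and proximity-ligated with BsaI/T4 ligase at 37 °C for 1 h. PCR amplification and Illumina NextSeq500 sequencing came last. Binding signal is each hexamer's read frequency for a factor divided by its frequency for the tag-only sample.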
# ELK1 = target: T2, ELK1 (Homo sapiens, UniProt P19419 1-428); conditions: protein: recombinant; tags: N-terminal GST; dsDNA, one strand shown
# T2 sequence: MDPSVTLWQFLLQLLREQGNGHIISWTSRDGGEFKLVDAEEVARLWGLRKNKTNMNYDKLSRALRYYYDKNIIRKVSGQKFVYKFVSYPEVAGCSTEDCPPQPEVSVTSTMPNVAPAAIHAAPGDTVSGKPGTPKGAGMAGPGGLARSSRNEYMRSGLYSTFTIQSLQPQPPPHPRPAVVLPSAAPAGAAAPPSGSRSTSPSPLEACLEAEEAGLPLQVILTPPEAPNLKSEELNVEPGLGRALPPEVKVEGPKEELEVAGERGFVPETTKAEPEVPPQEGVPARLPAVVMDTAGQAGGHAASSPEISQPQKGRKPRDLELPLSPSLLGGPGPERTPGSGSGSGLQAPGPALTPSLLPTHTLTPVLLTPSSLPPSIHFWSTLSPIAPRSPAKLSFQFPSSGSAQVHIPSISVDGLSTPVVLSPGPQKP
# Outline: as §1
# GABPA = target: T3, GABPA (Homo sapiens, UniProt Q06546 1-454); conditions: protein: recombinant; tags: N-terminal GST; dsDNA, one strand shown
# T3 sequence: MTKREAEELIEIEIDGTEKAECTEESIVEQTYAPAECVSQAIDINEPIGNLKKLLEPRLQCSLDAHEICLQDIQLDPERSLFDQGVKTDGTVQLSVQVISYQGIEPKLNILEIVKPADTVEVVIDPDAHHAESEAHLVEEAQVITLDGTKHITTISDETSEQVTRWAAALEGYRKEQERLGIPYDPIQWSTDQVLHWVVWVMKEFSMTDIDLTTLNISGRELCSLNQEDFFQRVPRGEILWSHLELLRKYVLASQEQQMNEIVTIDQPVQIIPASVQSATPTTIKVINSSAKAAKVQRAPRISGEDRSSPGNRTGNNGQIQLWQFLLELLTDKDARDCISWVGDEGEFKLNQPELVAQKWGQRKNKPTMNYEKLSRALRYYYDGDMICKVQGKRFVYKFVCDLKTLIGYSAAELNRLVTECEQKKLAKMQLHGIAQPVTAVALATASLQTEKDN
# Outline: as §1
# ERG = target: T4, ERG (Homo sapiens, UniProt P11308 1-479); conditions: protein: recombinant; tags: N-terminal GST; dsDNA, one strand shown
# T4 sequence: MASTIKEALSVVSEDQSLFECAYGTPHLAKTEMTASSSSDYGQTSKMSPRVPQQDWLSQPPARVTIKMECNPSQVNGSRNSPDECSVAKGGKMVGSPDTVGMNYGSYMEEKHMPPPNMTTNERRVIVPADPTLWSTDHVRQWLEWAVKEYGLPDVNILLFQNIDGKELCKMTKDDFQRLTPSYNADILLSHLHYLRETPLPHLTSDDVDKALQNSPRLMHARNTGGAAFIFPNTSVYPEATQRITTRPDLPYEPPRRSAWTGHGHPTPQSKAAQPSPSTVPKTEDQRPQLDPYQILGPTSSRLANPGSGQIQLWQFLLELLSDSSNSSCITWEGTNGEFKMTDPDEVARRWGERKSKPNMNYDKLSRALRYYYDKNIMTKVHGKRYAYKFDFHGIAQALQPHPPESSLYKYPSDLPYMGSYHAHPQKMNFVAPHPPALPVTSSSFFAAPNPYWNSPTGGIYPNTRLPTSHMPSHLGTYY
# Outline: as §1
# ELF1 = ELF1 (Homo sapiens, UniProt P32519 1-619); conditions: protein: recombinant; tags: N-terminal GST; dsDNA, one strand shown
# Chain of ELF1 (P32519 whole entry): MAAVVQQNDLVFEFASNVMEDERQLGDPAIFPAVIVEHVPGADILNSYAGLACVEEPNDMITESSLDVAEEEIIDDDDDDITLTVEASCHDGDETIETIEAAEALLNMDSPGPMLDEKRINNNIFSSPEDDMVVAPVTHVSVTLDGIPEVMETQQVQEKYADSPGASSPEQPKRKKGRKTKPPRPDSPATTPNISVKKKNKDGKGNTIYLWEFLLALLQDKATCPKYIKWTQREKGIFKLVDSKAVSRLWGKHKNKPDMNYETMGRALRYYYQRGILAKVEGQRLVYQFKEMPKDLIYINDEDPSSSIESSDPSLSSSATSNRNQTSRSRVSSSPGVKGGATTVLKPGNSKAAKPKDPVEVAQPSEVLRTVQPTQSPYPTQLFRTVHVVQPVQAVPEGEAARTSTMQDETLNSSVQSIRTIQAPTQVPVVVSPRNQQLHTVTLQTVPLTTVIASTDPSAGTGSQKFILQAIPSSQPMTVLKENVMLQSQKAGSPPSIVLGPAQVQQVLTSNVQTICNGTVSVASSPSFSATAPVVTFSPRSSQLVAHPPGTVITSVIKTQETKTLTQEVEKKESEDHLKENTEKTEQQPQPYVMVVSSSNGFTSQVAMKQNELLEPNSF
# Outline: as §1
# EHF = target: T5, EHF (Homo sapiens, UniProt Q9NZC4 1-300); conditions: protein: recombinant; tags: N-terminal GST; dsDNA, one strand shown
# T5 sequence: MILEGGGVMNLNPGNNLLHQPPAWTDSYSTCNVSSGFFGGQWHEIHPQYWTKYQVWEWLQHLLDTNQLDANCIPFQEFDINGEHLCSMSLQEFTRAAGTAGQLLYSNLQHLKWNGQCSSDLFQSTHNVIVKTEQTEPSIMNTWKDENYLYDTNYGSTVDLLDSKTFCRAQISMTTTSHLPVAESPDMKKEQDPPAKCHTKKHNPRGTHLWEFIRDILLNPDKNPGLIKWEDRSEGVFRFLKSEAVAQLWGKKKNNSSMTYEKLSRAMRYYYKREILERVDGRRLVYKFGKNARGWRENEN
# Outline: as §1
# SPI1 = SPI1 (Homo sapiens, UniProt P17947 1-270); conditions: protein: recombinant; tags: N-terminal GST; dsDNA, one strand shown
# Outline: as §1
# SPIB = SPIB (Homo sapiens, UniProt Q01892 1-262); conditions: protein: recombinant; tags: N-terminal GST; dsDNA, one strand shown
# Chain of SPIB (Q01892 whole entry): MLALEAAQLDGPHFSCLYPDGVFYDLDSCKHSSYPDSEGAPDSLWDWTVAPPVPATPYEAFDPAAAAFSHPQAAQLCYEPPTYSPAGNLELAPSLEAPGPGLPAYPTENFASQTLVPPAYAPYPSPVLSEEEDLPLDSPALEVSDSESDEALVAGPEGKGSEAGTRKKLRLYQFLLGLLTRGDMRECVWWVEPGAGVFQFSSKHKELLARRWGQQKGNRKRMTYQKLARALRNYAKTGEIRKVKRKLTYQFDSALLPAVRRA
# Outline: as §1
# ELK3 = target: T6, ELK3 (Homo sapiens, UniProt P41970 1-407); conditions: protein: recombinant; tags: N-terminal GST; dsDNA, one strand shown
# T6 sequence: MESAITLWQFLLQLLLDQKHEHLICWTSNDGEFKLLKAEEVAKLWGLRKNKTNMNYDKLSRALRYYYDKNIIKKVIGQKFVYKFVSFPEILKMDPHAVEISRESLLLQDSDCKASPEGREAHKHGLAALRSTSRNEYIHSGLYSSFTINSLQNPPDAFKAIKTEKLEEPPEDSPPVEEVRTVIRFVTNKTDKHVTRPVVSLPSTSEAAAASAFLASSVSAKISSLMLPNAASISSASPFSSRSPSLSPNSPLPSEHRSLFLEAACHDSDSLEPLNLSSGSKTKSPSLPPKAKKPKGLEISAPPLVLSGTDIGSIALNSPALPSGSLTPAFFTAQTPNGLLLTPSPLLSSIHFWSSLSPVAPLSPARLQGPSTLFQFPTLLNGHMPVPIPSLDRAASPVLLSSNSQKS
# Outline: as §1
# FEV = target: T7, FEV (Homo sapiens, UniProt Q99581 1-238); conditions: protein: recombinant; tags: N-terminal GST; dsDNA, one strand shown
# T7 sequence: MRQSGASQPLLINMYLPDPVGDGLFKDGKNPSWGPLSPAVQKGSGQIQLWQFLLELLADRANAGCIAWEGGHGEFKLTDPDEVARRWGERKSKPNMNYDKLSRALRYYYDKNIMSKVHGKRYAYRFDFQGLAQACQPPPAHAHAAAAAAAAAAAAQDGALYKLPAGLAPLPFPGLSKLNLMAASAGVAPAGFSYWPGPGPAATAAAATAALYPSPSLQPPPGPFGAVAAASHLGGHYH
# Outline: as §1
# ETV5 = ETV5 (Homo sapiens, UniProt P41161 1-510); conditions: protein: recombinant; tags: N-terminal GST; dsDNA, one strand shown
# Chain of ETV5 (P41161 whole entry): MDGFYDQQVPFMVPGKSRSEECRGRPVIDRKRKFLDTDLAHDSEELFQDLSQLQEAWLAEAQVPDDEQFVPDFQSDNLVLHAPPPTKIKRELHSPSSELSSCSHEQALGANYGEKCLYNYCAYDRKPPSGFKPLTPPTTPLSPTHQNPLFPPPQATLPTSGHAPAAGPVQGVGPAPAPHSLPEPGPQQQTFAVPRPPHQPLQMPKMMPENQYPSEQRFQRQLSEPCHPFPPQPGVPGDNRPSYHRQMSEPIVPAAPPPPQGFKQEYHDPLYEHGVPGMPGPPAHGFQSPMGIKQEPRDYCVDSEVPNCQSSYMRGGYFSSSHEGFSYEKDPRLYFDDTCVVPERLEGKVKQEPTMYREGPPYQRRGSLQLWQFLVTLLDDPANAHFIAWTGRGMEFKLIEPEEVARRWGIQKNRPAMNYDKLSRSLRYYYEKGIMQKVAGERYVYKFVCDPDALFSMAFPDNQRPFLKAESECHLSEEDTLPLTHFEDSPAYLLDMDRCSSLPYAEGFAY
# Outline: as §1
# HSF1 = HSF1 (Homo sapiens, UniProt Q00613 1-529); conditions: protein: recombinant; tags: N-terminal GST; chain copies: 3; dsDNA, one strand shown
# Chain of HSF1 (Q00613 whole entry): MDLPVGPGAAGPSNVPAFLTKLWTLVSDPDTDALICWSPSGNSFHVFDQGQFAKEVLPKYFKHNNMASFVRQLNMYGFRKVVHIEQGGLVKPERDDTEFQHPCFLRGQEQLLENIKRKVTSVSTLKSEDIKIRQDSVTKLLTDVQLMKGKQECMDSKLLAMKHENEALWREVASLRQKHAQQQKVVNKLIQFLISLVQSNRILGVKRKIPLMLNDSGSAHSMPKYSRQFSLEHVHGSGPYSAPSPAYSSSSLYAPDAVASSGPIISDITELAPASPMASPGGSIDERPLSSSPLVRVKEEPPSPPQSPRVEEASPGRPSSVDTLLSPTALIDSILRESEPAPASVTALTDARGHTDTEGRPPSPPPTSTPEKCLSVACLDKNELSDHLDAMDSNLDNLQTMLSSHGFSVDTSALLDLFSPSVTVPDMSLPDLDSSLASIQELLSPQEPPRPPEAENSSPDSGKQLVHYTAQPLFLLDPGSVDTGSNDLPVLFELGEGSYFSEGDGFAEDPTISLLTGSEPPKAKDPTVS
# Outline: as §1
# SPIC = target: T8, SPIC (Homo sapiens, UniProt Q8N5J4 1-248); conditions: protein: recombinant; tags: N-terminal GST; dsDNA, one strand shown
# T8 sequence: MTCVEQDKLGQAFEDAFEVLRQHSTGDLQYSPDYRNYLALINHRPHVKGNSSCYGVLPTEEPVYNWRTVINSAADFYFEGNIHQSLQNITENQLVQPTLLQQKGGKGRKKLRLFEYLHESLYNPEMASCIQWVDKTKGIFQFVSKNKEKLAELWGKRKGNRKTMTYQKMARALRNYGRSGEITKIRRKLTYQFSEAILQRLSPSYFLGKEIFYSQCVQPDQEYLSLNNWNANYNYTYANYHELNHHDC
# Outline: as §1
# ELF4 = ELF4 (Homo sapiens, UniProt Q99607 1-663); conditions: protein: recombinant; tags: N-terminal GST; dsDNA, one strand shown
# Chain of ELF4 (Q99607 whole entry): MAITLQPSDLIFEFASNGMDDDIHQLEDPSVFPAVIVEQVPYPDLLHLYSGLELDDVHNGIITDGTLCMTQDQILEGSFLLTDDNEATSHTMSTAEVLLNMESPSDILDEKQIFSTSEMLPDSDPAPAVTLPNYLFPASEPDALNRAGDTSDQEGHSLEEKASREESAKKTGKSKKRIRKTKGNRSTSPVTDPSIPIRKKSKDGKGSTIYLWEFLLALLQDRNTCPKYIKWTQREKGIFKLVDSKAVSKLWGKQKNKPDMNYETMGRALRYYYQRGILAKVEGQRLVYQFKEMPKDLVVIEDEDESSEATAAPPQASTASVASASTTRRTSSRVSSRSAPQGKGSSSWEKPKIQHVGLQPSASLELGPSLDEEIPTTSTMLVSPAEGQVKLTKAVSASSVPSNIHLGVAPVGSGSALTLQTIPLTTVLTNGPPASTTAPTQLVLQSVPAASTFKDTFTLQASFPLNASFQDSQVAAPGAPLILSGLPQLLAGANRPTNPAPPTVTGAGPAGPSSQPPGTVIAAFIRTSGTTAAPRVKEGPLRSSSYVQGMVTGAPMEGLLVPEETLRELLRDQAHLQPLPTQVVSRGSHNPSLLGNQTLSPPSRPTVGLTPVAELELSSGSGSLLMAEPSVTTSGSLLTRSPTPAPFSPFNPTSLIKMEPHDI
# Outline: as §1
# ELK4 = target: T9, ELK4 (Homo sapiens, UniProt P28324-2 1-405); conditions: protein: recombinant; tags: N-terminal GST; dsDNA, one strand shown
# T9 sequence: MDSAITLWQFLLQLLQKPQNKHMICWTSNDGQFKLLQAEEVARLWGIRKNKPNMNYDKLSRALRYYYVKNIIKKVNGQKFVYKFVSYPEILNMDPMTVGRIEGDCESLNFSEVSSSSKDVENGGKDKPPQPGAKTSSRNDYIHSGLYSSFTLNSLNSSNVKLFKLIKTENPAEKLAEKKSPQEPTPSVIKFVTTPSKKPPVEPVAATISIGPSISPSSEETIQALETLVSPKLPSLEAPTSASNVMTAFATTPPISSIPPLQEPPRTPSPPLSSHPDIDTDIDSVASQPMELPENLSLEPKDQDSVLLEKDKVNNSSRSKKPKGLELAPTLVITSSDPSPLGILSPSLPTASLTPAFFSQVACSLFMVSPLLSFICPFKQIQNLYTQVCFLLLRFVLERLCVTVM
# Outline: as §1
# ETV2 = target: T10, ETV2 (Homo sapiens, UniProt O00321 1-342); conditions: protein: recombinant; tags: N-terminal GST; dsDNA, one strand shown
# T10 sequence: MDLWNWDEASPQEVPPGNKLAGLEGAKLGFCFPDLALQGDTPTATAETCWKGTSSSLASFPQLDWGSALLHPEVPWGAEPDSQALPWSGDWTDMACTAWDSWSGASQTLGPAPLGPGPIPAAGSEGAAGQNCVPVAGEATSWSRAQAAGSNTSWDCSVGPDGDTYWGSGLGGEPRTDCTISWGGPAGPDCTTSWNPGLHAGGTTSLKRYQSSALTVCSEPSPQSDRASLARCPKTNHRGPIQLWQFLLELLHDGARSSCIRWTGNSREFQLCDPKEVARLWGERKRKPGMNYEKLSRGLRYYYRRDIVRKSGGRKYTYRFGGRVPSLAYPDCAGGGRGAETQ
# Outline: as §1
# ELF3 = target: T11, ELF3 (Homo sapiens, UniProt P78545 1-371); conditions: protein: recombinant; tags: N-terminal GST; dsDNA, one strand shown
# T11 sequence: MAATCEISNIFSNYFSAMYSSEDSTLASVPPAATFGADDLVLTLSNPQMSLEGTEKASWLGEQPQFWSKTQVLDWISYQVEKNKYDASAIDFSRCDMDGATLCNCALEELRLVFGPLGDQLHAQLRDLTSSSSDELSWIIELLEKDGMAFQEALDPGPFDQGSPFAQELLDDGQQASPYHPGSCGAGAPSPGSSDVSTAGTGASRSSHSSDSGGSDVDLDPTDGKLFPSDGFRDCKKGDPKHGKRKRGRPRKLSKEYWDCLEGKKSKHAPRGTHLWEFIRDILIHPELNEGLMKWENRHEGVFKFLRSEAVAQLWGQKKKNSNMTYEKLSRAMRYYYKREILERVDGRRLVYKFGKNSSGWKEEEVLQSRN
# Outline: as §1
# CRX = CRX (Homo sapiens, UniProt O43186 1-299); conditions: protein: recombinant; tags: N-terminal GST; dsDNA, one strand shown
# Chain of CRX (O43186 whole entry): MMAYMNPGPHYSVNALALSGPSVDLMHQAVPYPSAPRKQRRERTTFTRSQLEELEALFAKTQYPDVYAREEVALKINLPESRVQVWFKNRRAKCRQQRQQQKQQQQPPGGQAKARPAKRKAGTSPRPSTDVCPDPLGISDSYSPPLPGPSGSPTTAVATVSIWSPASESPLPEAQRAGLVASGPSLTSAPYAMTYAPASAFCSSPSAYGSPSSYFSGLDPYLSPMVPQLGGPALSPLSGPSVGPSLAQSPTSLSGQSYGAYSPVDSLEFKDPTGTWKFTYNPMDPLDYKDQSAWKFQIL
# Outline: as §1
# ETV1 = ETV1 (Homo sapiens, UniProt P50549 1-477); conditions: protein: recombinant; tags: N-terminal GST; dsDNA, one strand shown
# Chain of ETV1 (P50549 whole entry): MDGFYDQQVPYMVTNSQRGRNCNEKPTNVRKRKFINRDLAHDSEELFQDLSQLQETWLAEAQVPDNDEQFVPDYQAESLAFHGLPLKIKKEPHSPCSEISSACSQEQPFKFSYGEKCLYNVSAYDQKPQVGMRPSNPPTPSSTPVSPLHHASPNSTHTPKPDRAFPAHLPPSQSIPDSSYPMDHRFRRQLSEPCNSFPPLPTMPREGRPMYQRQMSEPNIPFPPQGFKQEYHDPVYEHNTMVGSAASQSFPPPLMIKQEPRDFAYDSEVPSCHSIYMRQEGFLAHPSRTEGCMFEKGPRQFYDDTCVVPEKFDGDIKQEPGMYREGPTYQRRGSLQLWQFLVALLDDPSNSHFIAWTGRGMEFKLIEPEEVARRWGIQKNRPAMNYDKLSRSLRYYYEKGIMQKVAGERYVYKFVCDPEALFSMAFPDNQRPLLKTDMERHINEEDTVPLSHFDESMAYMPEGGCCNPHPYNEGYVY
# Outline: as §1
sequence,measurement,setting,value
CCGCTA,binding signal,FLI1,"1.45 fold enrichment (6-mer frequency, TF over GST control)"
same,binding signal,ELK1,"1.37 fold enrichment (6-mer frequency, TF over GST control)"
same,binding signal,GABPA,"1.2 fold enrichment (6-mer frequency, TF over GST control)"
same,binding signal,ERG,"1.37 fold enrichment (6-mer frequency, TF over GST control)"
same,binding signal,ELF1,"1.27 fold enrichment (6-mer frequency, TF over GST control)"
same,binding signal,EHF,"1.41 fold enrichment (6-mer frequency, TF over GST control)"
same,binding signal,SPI1,"1.51 fold enrichment (6-mer frequency, TF over GST control)"
same,binding signal,SPIB,"1.46 fold enrichment (6-mer frequency, TF over GST control)"
same,binding signal,ELK3,"1.37 fold enrichment (6-mer frequency, TF over GST control)"
same,binding signal,FEV,"1.33 fold enrichment (6-mer frequency, TF over GST control)"
same,binding signal,ETV5,"1.23 fold enrichment (6-mer frequency, TF over GST control)"
same,binding signal,HSF1,"1.17 fold enrichment (6-mer frequency, TF over GST control)"
same,binding signal,SPIC,"1.44 fold enrichment (6-mer frequency, TF over GST control)"
same,binding signal,ELF4,"1.33 fold enrichment (6-mer frequency, TF over GST control)"
same,binding signal,ELK4,"1.3 fold enrichment (6-mer frequency, TF over GST control)"
same,binding signal,ETV2,"1.37 fold enrichment (6-mer frequency, TF over GST control)"
same,binding signal,ELF3,"1.38 fold enrichment (6-mer frequency, TF over GST control)"
same,binding signal,CRX,"1.28 fold enrichment (6-mer frequency, TF over GST control)"
same,binding signal,ETV1,"1.36 fold enrichment (6-mer frequency, TF over GST control)"
